Hits are enriched below; roughly 1.3% of the tested compounds scored in any of these assays.
mIDH1 inhibitor: human IDH1 R132H inhibition | O75874 | IDH1-R132H enzyme, NADPH consumption, diaphorase/resazurin fluorescence | Potency, µM (top dose mostly 76.6 µM), most hits filed as inhibitors | 390,000 tested, 0.093% active; further: nearly all actives have a fitted effect of over 65% in size
Target sequence (O75874 whole entry R132H, stated change not applied): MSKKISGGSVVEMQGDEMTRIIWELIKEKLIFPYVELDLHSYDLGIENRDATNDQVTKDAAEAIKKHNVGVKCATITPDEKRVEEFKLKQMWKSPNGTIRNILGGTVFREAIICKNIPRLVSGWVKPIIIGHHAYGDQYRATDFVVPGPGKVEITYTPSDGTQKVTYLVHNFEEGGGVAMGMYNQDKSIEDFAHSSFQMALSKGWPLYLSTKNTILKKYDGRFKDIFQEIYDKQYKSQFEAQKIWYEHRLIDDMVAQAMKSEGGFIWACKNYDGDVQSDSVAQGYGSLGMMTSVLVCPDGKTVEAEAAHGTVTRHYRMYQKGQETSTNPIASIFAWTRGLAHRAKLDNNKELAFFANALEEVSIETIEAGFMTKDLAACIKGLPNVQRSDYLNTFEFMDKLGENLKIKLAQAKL
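IDH1-R132H (0.5 ug/mL) preincubated 30 min with compound, then NADPH (0.016 mM) and alpha-KG (2 mM) added; 80 min at RT, pH 7.5. Remaining NADPH coupled via diaphorase/resazurin to fluorescence (540/590 nm); concentration-response curves normalized to no-enzyme control.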
GALK inhibitor: galactokinase (human) inhibition; P51570; Purified GALK, Kinase-Glo residual ATP luminescence; Potency, µM (titrated, usually from 57.5 µM), most hits filed as inhibitors; 270,000 tested, 0.007% active
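Compounds were pin-transferred into ATP buffer (35 uM final), then GALK plus galactose (5 nM, 100 uM final) was added. After 1 h at room temperature, Kinase-Glo Plus was added and luminescence read after 10 min.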
PKM2 act: increases activity of human pyruvate kinase M2. purified PKM2, Kinase-Glo ATP luminescence, activation; response scale: 0% is enzyme alone, no compound. Potency, µM (doses to about 57.5 µM), hits mostly activators. 260,000 tested, 0.34% active; further: nearly all actives have a fitted effect of over 55% in size
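hPK-M2, >95% pure; 0.1 mM ADP / 0.5 mM PEP final; imidazole pH7.2 buffer w/ 7 mM MgCl2, 50 mM KCl; 1 h RT; Kinase-Glo lum. Intermediate enzyme activity for dual inhibitor/activator qHTS.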
TrxR1 substrate: substrates of rat thioredoxin reductase 1. purified TrxR1 substrate turnover, NADPH consumption readout. Potency, µM (doses to about 114 µM). 390,000 tested, 0.01% active. AID 588456; further: nearly all actives have a fitted effect of over 50% in size
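Rat TrxR1, dispensed at 90 nM, was prereduced with 400 uM NADPH (final) for 5 min at ~22 deg C, then incubated with compound 15 min before 400 uM selenite. A first-read NADPH fluorescence drop versus no-compound background flagged substrates.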
rTrxR1 inhibitor: rat TrxR1 inhibition | Potency, µM (highest dose often 114 µM), most hits filed as inhibitors | 390,000 tested, 1% active | recombinant rTrxR1, NADPH fluorescence consumption, selenite substrate | AID 588453 | O89049; further: nearly all actives have a fitted effect of over 65% in size
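Rat TrxR1 (90 nM in the dispensed reagent) was pre-reduced with 400 uM NADPH for 5 min at room temperature, then incubated with compound for 15 min. After 400 uM selenite was added, NADPH fluorescence (Ex 340/Em 450 nm) was followed for 8 min.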
Anesthetic bind: candidate novel general anesthetic via apoferritin binding | apoferritin/1-aminoanthracene competitive binding, fluorescence | P02791 | AID 485281 | 350,000 tested, 0.074% active | Potency, µM (highest dose often 77.5 µM), usual class: inhibitors; further: nearly all actives have a fitted effect of over 20% in size
Target sequence (P02791 2-175 limits assumed): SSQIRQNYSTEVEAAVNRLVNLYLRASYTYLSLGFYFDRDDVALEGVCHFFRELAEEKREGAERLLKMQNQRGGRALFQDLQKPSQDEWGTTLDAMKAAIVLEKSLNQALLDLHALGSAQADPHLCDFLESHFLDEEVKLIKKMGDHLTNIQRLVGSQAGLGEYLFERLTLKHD
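Read-out: endpoint 1-AMA fluorescence, excitation 380 nm and emission 535 nm, after compounds sit 10 min at room temperature with 10 uM horse-spleen apoferritin in 50% saturated 1-AMA/PBS. Values come from four-parameter Hill fits.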
HeLa viability: counter-screen for pyruvate kinase M2 activators: HeLa cytotoxicity; activity change, negative = cytotoxicity, % at 57.5 µM; shares compounds with PKM2 act; 230 tested, under 10 active; AID 1898; HeLa viability, CellTiter-Glo ATP luminescence, 24 h
A number is an active result; i = inactive; ? = inconclusive; nt = no result given. The call rests on the fitted dose curve; in most records, active means well fitted curve in the direction sought with a large enough effect; inconclusive means small, poorly fitted or top-dose-only effect, or another doubt; inactive means no such curve, though single readings can be large; an effect the other way counts as inactive or inconclusive.

SMILES	mIDH1 inhibitor	GALK inhibitor	PKM2 act	TrxR1 substrate	rTrxR1 inhibitor	Anesthetic bind	HeLa viability
CSc1ccc(CCNC(=O)c2cc3cc(S(=O)(=O)N4CCCCC4)ccc3n2C)cc1	i	nt	nt	i	i	i	nt
CC1(C)CC(=O)C(C(C2=C(O)CC(C)(C)CC2=O)c2ccc([N+](=O)[O-])cc2)C(=O)C1 (configuration not stated)	i	i	i	i	?	i	nt
Cc1c(C(=O)N2CCOCC2)[nH]c2c1C(=O)CC(c1ccccc1Cl)C2 (configuration not stated)	i	i	16µM	i	i	i	i
O=c1c2ccc(Cl)cc2[nH]c(=S)n1Cc1cccnc1	i	i	3.2µM	i	i	i	i
O=C(CSc1ccccc1)N1CCN(S(=O)(=O)c2ccccc2F)CC1	i	i	3.2µM	i	i	i	i
Cc1cccc(NS(=O)(=O)c2cc3c(cc2C)NC(=O)CO3)c1	i	nt	0.71µM	i	i	i	i
COCCN(C(=O)c1cc(-c2ccco2)nc2ccccc12)c1c(N)n(Cc2ccccc2)c(=O)[nH]c1=O	i	nt	nt	i	?	nt	nt
COc1cccc(NC(=O)CSc2nnc(-c3ccc(C)cc3)o2)c1	i	i	1.3µM	i	i	i	i
C[C@H]1CN(S(=O)(=O)c2c(F)cccc2F)CCN1S(=O)(=O)c1ccc2c(c1)OCCO2	nt	nt	nt	i	i	nt	i
CC(C)(C)n1ncc2c(=O)n(Cc3ccccc3CS(=O)(=O)c3ccccc3)cnc21	nt	nt	nt	i	i	nt	nt
C=CCn1c(SCC(=O)NCC2CCCO2)nc2scc(-c3ccco3)c2c1=O (configuration not stated)	i	i	?	i	i	i	nt
CCOc1ccc(NS(=O)(=O)c2ccc3c(c2)CCN3C(=O)C2CCC2)cc1	i	i	i	i	i	i	nt
Cc1ccc2[nH]cc(C(O)c3c[nH]c4ccc(C)cc34)c2c1	nt	nt	nt	i	i	nt	nt
Cc1ccccc1-n1nnnc1SCc1cc(=O)n2ccsc2n1	i	i	0.79µM	i	i	i	i
O=S(=O)(c1ccc2c(c1)OCCO2)N1CCN(S(=O)(=O)c2ccc(F)cc2F)CC1	nt	nt	nt	nt	nt	nt	i
CCn1c(N)c(C(=O)NCc2ccco2)sc1=S	i	i	3.5µM	i	i	i	i
O=C(C1CCC1)N1CCc2cc(S(=O)(=O)Nc3ccc4c(c3)OCO4)ccc21	i	i	2.8µM	i	i	i	i
COC(=O)c1cc2sc(C)cc2n1Cc1cccc(OC)c1	nt	nt	nt	i	i	i	nt
Clc1cccc(-n2ncc3c(NCCCn4ccnc4)ncnc32)c1	i	nt	nt	i	i	i	nt
CCOc1ccc(NC(=O)COC(=O)c2ccccc2OCc2ccccc2Br)cc1	nt	nt	nt	i	i	nt	nt
Cc1cc(=O)[nH]c2ccc(S(=O)(=O)Nc3ccc(O)cc3)cc12	i	i	2.2µM	i	i	i	i
CCOC(=O)CCc1c(C)n[nH]c1C	i	i	i	i	i	i	nt
Cc1nc2cccnc2n1-c1cccc(C(=O)N2CCN(c3cccc(Cl)c3)CC2)c1	i	nt	nt	i	i	?	nt
O=C(c1cccs1)N1CCCc2cc(NS(=O)(=O)c3cc(F)ccc3F)ccc21	i	nt	nt	i	i	i	nt
O=C(NCc1nnc2c(C(F)(F)F)cc(Cl)cn12)c1cccs1	i	i	2.8µM	i	i	i	i
SMILES	mIDH1 inhibitor	GALK inhibitor	PKM2 act	TrxR1 substrate	rTrxR1 inhibitor	Anesthetic bind	HeLa viability
C[C@@H]1CN(S(=O)(=O)c2ccc3c(c2)OCCO3)CCN1S(=O)(=O)c1c(F)cccc1F	nt	nt	nt	i	i	nt	i
Cc1cccc(N2CCN(C(=O)c3c(C)nn(Cc4ccccc4Cl)c3C)CC2)c1C	i	i	3.5µM	i	?	i	?
Cn1cccc1/C=C1\SC(=S)N(NC(=O)c2ccccc2O)C1=O	i	i	i	i	i	i	nt
COc1ccc(CN2c3c(Br)cccc3C(=O)CS2(=O)=O)cc1	i	nt	nt	i	i	nt	nt
O=C1CN(S(=O)(=O)c2c(F)cccc2F)CCN1S(=O)(=O)c1ccc2c(c1)OCCO2	nt	nt	nt	nt	nt	nt	i
O=C(Cc1cccs1)N1CCCC(c2nc3c(nnn3Cc3cccc(Cl)c3)c(=O)[nH]2)C1 (configuration not stated)	i	i	16µM	i	i	?	i
Cn1c2ccsc2c2ncn(Cc3ccccc3F)c(=O)c21	nt	nt	nt	i	i	nt	?
O=S(=O)(c1ccc2c(c1)OCCO2)N1CCN(S(=O)(=O)c2cc(F)c(F)cc2F)CC1	nt	nt	nt	nt	nt	nt	i

Assay outcomes (PubChem)
